Source: PubChem BioAssay (Broad Institute)
Only a sample is shown.
aSyn 5UTR act: Activators working through SNCA 5'UTR binding (MLPCN); alpha-synuclein 5'UTR reporter, activators screen; activity score, % (tested at 7.5 µM), hits read low; 300,000 compounds, 7.1% hits; in the data active means activity score below about -60%
An asterisk follows results filed as active.

SMILES	aSyn 5UTR act
CCOc1cc(/C=C2\COc3ccccc3C2=O)cc(Br)c1OCC(=O)N(C)C	-121*
Nc1c(-c2ccccc2)cnc2cc(-c3ccccc3)nn12	-121*
Cc1ccc(-c2cc(C(=O)N3CCCc4ccccc43)no2)cc1	-150*
Cc1ccc(N=Cc2sc(O)c3ccccc23)cc1	-237*
COc1ccc2nc(-c3ccccn3)[nH]c2c1	-80*
Cc1ccc(N=Nc2ccc(O)c3ncccc23)cc1	86
COC(=O)c1ccc(N=NNc2ccc(C(=O)OC)cc2)cc1	-86*
CCOC(=O)c1sc(N/N=C/c2cccc(C)c2)nc1C	-175*
CC(=O)Oc1ccccc1/C=C/c1ccc2ccccc2[n+]1C	-62*
CN(C)C=NC(=O)c1cc(C(=O)c2ccc(C(C)(C)C)cc2)c[nH]1	-87*
CCCc1c(C)c2ccc(OCC(C)=O)cc2oc1=O	-143*
Cc1ccn2cc(-c3ccc(Br)cc3)nc2c1	63
Cc1ccc(/C=N/N2CCN(c3ccccc3)CC2)cc1	-100*
CCCn1c(N)c(Sc2ccc(C)cc2)c(=O)n(CCC)c1=O	-79*
Brc1ccc(/C=N/Nc2nc3ccccc3o2)cc1	-191*
Cc1cccc(-c2noc(-c3ccccc3C(=O)NCc3ccco3)n2)c1	-62*
CCOC(=O)Cn1c(S(=O)(=O)Cc2ccccc2Cl)nc(-c2ccccc2)c1-c1ccccc1	54
S=C(Nc1cccc2ccccc12)NC1CCCCC1	-195*
C/C(=N\Nc1nc(N)cc(Cl)n1)c1ccc(F)cc1	-71*
CCN(CC)S(=O)(=O)c1ccc(N/N=C(\C)c2ccc(OC)cc2O)nc1	78
COc1ccc(NC(=S)NC(=O)/C=C/c2cccs2)cc1	-73*
COc1cc(C)ccc1OCc1cc(C(=O)N(Cc2c(C)nn(C)c2C)C2CC2)no1	-81*
Cc1ccc(-c2csc(N3C(=N)SCC3=O)n2)cc1	-162*
CC(=O)c1ccc(OCc2cc(C(=O)N3CC4C[C@@H]5CC3C[C@H](C4)C5)no2)cc1	-134*
O=C(CSc1nnc(-c2ccccc2Cl)o1)Nc1ccc2c(c1)OCCO2	-137*
SMILES	aSyn 5UTR act
CC(On1c(-c2ccccc2)nc2ccc(Cl)cc21)C(=O)O (configuration not stated)	-62*
COc1cccc(NC(=O)c2ocnc2C)c1	-81*
Cc1cc(C(=O)COC(=O)c2ccc[nH]c2=O)c(C)n1C	-68*
O=C(N/N=C/c1cccs1)c1n[nH]c2c1CCCC2	82
CCc1ccc(/C=C2\SC(=S)N(CCC(=O)NC3=NCCS3)C2=O)cc1	89
O=c1[nH]n(Cc2ccccc2)c(=O)c2ccccc12	-68*
CCCNC(=O)Nc1nc2ccccc2s1	-118*
O=C1CCC2S/C(=C/Nc3ccc(C(F)(F)F)cc3)C(=O)N12 (configuration not stated)	99
Cc1cc2cc(OCc3ccccc3)ccc2n1C	-183*
Cn1c(=NC(=O)COc2ccccc2)sc2cccc(F)c21	-150*
C=CCOc1ccc2c(c1)C(=NO)c1cc(OCC=C)ccc1-2	-94*
O=C(CSc1nnc(-c2ccc(Br)cc2)o1)Nc1cccc(C(=O)O)c1	98
Cc1cc(NC2CCCC2)n2ncc(-c3ccccc3)c2n1	60
COc1ccc(C(=O)c2c(C(F)(F)F)oc3c2C(=O)c2ccccc2C3=O)cc1OC	111
O=[N+]([O-])c1ccc(/C=C/c2nc3ccc([N+](=O)[O-])cc3[nH]2)cc1	-165*
Cc1cccc(-n2ncc3c(NCc4ccco4)ncnc32)c1	-549*
Cc1cccc(NC(=O)c2ccc(OC3CSC3)cc2)c1	-177*
Cn1c(NC(=O)c2ccc(F)cc2)nc2ccccc21	-103*
c1ccc(CSc2cc3ccccc3[nH]2)cc1	-132*
Cc1cc(C)n2nc(-c3ccc(F)cc3)nc2n1	-109*
CN(C)c1ccc(/C=C/c2nc3ccccc3c(=O)[nH]2)cc1	87
Cc1cc(NS(=O)(=O)c2ccc(NC(=O)Nc3ccc4c(c3)OCO4)cc2)no1	-71*
O=C(Nc1cccc(-c2csc(Nc3ccccc3)n2)c1)c1cc([N+](=O)[O-])cc(C(F)(F)F)c1	-87*
COCCCNC(=O)/C=C/c1ccc(Cl)cc1Cl	-85*
O=c1c2ccccc2oc2ccc(NCCCN3CCOCC3)cc12	-108*
SMILES	aSyn 5UTR act
O=c1c2c(nc3cc(-c4ccc(Cl)cc4)[nH]n13)CCS2	-132*
Cc1nnc(NCCc2ccccc2)c2ccccc12	-86*
Cc1ccnc(NC(=O)Nc2cccc(F)c2)n1	-115*
O=C(OCC(=O)c1c[nH]c2ccccc12)C1=COCCO1	-143*
Cc1ccccc1-c1nnc(SCc2ccccc2F)o1	-149*
CCN(CC)CCNc1nc2cc(OC)c(OC)cc2c2nc(-c3ccccc3)nn12	-73*
CCc1ccccc1NC(=S)N1N=CCC1c1ccccc1 (configuration not stated)	-71*
CCc1cc(C(=O)Cc2nc3ccccc3[nH]2)c(O)cc1O	-183*
Cc1ccc(NC(=O)C(=O)Nc2ccccn2)cc1	71
COc1ccc2[nH]c(-c3ccccc3)cc2c1	-139*
COc1cc(/C=N/NC(=O)CC2(C)OCCCO2)ccc1OCc1ccc(Cl)cc1Cl	-70*
N/C(=N\OC(=O)c1ccc(Br)o1)c1cccnc1	-143*
Cc1cccc(NC(=O)CSc2nccn2Cc2ccco2)c1C	-81*
COc1c(Cl)cc(Cl)cc1/C=C/C(=O)c1ccc(NC(=O)c2cccs2)cc1	-115*
Cc1ccc(Cn2c(SCc3cccnc3)nc3c2c(=O)n(C)c(=O)n3C)cc1	54
COc1ccc(NC(=O)c2cc3ccccc3cc2OC)cc1	-168*
OCCOCCNc1ncnc2c1cnn2-c1ccc(Cl)cc1	-93*
[O-]/C(=C(\C(=S)Nc1ccc(Cl)cc1)[n+]1ccccc1)c1ccc(OC(F)F)cc1	-79*
Cc1c(-c2nc(-c3ccc(C(F)(F)F)cc3)no2)n(C)oc1=O	-82*
CCOC(=O)CSc1nc2cc(OCC)ccc2cc1C#N	-209*
O=C(Nc1nnc(C(F)(F)F)s1)C1COc2ccccc2O1 (configuration not stated)	-69*
Cn1cc(C(=O)N/N=C/c2ccc3c(c2)OCO3)c2ccccc21	-276*
COc1ccccc1C(=O)NC1CCCCCCC1	-71*
O=C(O)C[C@H](O)C[C@H](O)/C=C/c1c(C2CC2)nc2ccccc2c1-c1ccc(F)cc1	104
Cc1ccc(NC(=O)/C(CN(C)C)=N\O)cc1	-89*
SMILES	aSyn 5UTR act
CCCc1nc2oc3c(NCCCN(C)C)ncnc3c2c2c1CCCC2	108
O=C(NCC1OCCc2ccccc21)c1ccc(NC(=O)c2ccc(Cl)cc2)cc1 (configuration not stated)	79
C=CCn1c(SCc2cc(C(C)=O)ccc2OCC)nc2ccccc2c1=O	104
C(=N\Nc1nncc2ccccc12)/c1ccccc1	-75*
O=C(Nc1ccc(N2CCOCC2)c(Cl)c1)c1ccc(F)cc1	-140*
C/C(=N\NC(=O)c1ccn[nH]1)c1cn(C)nc1C	-98*
O=C(O)c1cccc(NC(=S)N/N=C/c2ccccc2OCc2ccc(Br)cc2)c1	-84*
O=C(c1cnn(-c2ccccc2)c1)c1ccc2ccccc2c1O	-119*
COCC(C)N=C1NN=C(c2cc(C)n(Cc3ccccc3Cl)c2C)CS1 (configuration not stated)	-141*
CC(=O)O/N=C(\N)c1ccc(-c2csnn2)cc1	-128*
Cc1c(OCC(F)(F)F)ccnc1CS(=O)c1nc2ccccc2[nH]1 (configuration not stated)	-99*
CCCCOc1ccc(Br)cc1/C(C)=N/NC1=NCCN1	121
O=C(CSc1cccs1)NCCc1ccccc1	-64*
